Screens (PubChem)
Only some compounds are listed: those with a hit (about 3.7% of all), similar ones and a draw of the others.
B2AR arrestin – beta2AR (human) beta-arrestin recruitment activity; Potency, µM (highest dose often 46.1 µM), actives largely listed as activators; beta-arrestin recruitment to beta2AR, cell-based reporter; P07550; 330,000 tested, 0.02% active; further: nearly all actives have a fitted effect of over 65% in size
BRCA1 expr up – BRCA1 expression activation; MCF7-BRCA1-FFLuc reporter, luminescence, 48 h; response scale: scaled: vehicle 0%, 10 µM genistein 100%; Potency, µM (highest dose often 46.1 µM), usual class: activators; 380,000 tested, 1.1% active; further: nearly all actives have a fitted effect of over 80% in size
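Cells: MCF7-BRCA1-FFLuc, 2000/well. Exposure: 48 h, 37 °C, 5% CO2. Read: luminescence, 15 min post-substrate. Controls: genistein 10 microM (maximal activation), DMSO (neutral).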
DRD3 antagonist – antagonists of human D3 dopamine receptor. P35462. D3R cells, DiscoveRx beta-arrestin luminescence, antagonist mode; stronger effect = lower value. max response, negative = inhibition, %. 360,000 tested, 2.5% active; in the data active means max response below about -50%; inconclusive means no clear call, values can overlap the other calls
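Cells plated overnight at 1500 cells/well, then exposed to library compounds with dopamine controls for 90 minutes at 37 degrees C. DiscoveRx reagent added for 30–60 minutes at room temperature; luminescence read, quantitative HTS format.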
D3 ag – agonists of human D3 dopamine receptor; D3R DiscoveRx beta-arrestin cells, luminescence, 90 min; 410,000 tested, 0.58% active; max activation, %; AID 652048; P35462; in the data active means max activation above about 30%
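Agonist-mode cell screen: cells plated at 1500/well and incubated overnight at 37 °C, then exposed to library compounds for 90 min at 37 °C. Detection reagent was added for 30–60 min at room temperature, and luminescence was read.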
PTHR1 ag – PTHR1 (human) receptor agonism; HEK293 GP2 PTHR1 cells, GloSensor cAMP luminescence, 1 h; Potency, µM (titrated, usually from 115 µM), usual class: activators; 410,000 tested, 0.075% active; further: nearly all actives have a fitted effect of over 55% in size
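HEK-293-derived GP2 cells expressing PTHR1 and a GloSensor cAMP reporter, 3,000/well, plated overnight, given luciferin plus IBMX (each 0.5 mM as added) for 1 h at 37 °C, then compound for 1 h at 37 °C. Luminescence was read after 15 min at room temperature.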
RGS4 inhibitor – human RGS4 inhibition; P49798; Transcreener GDP fluorescence polarization, RGS4-accelerated GTP hydrolysis; Potency, µM (doses to about 114 µM), hits mostly inhibitors; 390,000 tested, 0.039% active; further: nearly all actives have a fitted effect of over 75% in size
Target sequence (P49798 whole entry, looked up): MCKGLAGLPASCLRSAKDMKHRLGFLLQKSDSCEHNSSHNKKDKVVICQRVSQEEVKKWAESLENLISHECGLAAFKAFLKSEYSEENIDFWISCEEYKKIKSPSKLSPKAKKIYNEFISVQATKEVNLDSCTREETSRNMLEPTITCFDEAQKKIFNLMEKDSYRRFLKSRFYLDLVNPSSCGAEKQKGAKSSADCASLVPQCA
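MLSMR compounds (23 nl, pin-transferred) preincubated 10 min at room temperature with a 500nM (2x) first reagent, then RGS4 at 900nM (2x) plus Transcreener GDP mix added; fluorescence polarization (620/688 nm) read before and after 90 min at 30 °C.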
Of the large screens only hits and unclear results are named; the others gave an inactive call; ! = repeats disagree. Unless noted, the call rests on the fitted dose curve; in most records, active means well fitted curve in the direction sought with a large enough effect; inconclusive means small, poorly fitted or top-dose-only effect, or another doubt; inactive means no such curve, though single readings can be large; an effect the other way counts as inactive or inconclusive.

CCOCCCN(CCC#N)C(=O)C1CCN(S(=O)(=O)c2ccc(-n3cnnn3)cc2)CC1	none
Oc1ccccc1CNc1ccc(Br)cn1	none
COc1ccccc1CCNC(=O)C1CCN(c2nnc(C)c3c(C)n(-c4ccc(C)cc4)nc23)CC1	DRD3 antagonist -70
Cc1ccc(NC(c2nnc(-c3ccccc3)o2)c2ccccc2F)c([N+](=O)[O-])c1 (stereo not drawn)	none (no result: B2AR arrestin, BRCA1 expr up, DRD3 antagonist)
CCCCOc1ccccc1N1CCN(CCCN2C(=O)C3CCCN3C2=O)CC1 (stereo not drawn)	DRD3 antagonist -87
O=[N+]([O-])c1ccc(Cl)c(/C=N/N2CCN(Cc3ccccc3Cl)CC2)c1	DRD3 antagonist -51
CCc1sc(Nc2cccc(C)c2C)nc1-c1cc2cccc(OC)c2oc1=O	none (no result: B2AR arrestin, BRCA1 expr up, DRD3 antagonist)
CCC(=O)OCCNc1cc(SCCC(=O)OC)c2nonc2c1[N+](=O)[O-]	none
CCC(=O)OCCNc1cc(Sc2nccn2C)c2nonc2c1[N+](=O)[O-]	DRD3 antagonist -101, RGS4 inhibitor inconclusive
O=C1N=C(N2CCOCC2)S/C1=C\c1ccncc1	DRD3 antagonist inconclusive
O=c1cc(CSc2nnc(NC3CCCCC3)s2)nc2sccn12	none
CCN(CC)CCNC(=O)c1[nH]c2ccc(OCc3ccccc3)cc2c1C	DRD3 antagonist -86
O=C(CCCn1c(=S)[nH]c2ccccc2c1=O)NCCSCc1ccccc1	none
c1ccc2c(c1)ccn1c(Cc3ccsc3)c(C3CCCCC3)nc21	DRD3 antagonist -83 (no result: B2AR arrestin, RGS4 inhibitor)
O=S(=O)(c1cccc2cccnc12)N1CCCCC1	none
N[C@H](C(=O)O)c1ccc(O)cc1	none (no result: B2AR arrestin, BRCA1 expr up, DRD3 antagonist, PTHR1 ag, RGS4 inhibitor)
CC1CCN(C(=O)CSc2nnc3c(n2)[nH]c2ccc(F)cc23)CC1	none
CCOc1ccc(C(=O)Nc2ccc3c(c2)OCCO3)cc1[N+](=O)[O-]	none
COc1ccc(C2CC2C(=O)c2ccccn2)cc1 (stereo not drawn)	BRCA1 expr up 8.9µM
CO[C@@H]1[C@@H](OC)[C@H](C)[C@@](O)(CC(=O)O)O[C@H]1[C@H](C)[C@H]1O[C@@]2(CC[C@@](C)([C@H]3CC[C@@](C)([C@@H]4O[C@@H]([C@H]5O[C@](C)(O)[C@H](C)C[C@@H]5C)C[C@@H]4OC4C[C@H](OC)[C@@H](OC)[C@H](C)O4)O3)O2)C[C@H](O)[C@H]1C (stereo partly drawn)	none (no result: B2AR arrestin, BRCA1 expr up, DRD3 antagonist, PTHR1 ag, RGS4 inhibitor)
COc1cc(/C=N/Nc2nncc3ccccc23)cc(OC)c1OC	BRCA1 expr up 7.08µM
O=C(CCN1CCc2ccccc21)c1ccc2c(c1)OCCO2	DRD3 antagonist inconclusive, RGS4 inhibitor inconclusive
c1ccc(CCCN2CCN(c3ccccn3)CC2)cc1	DRD3 antagonist -62
Cc1ccc2c(COC(=O)c3n[nH]c4ccccc34)cc(=O)oc2c1	BRCA1 expr up 3.2µM
COC(=O)C[C@H]1c2cc(C(F)(F)F)ccc2S(=O)(=O)N1Cc1ccc(OC)cc1	D3 ag 48 (no result: B2AR arrestin)
c1ccc(NC2=NCCN2CCC2CCCCC2)cc1	DRD3 antagonist -63
CCC(=O)N1CCN(c2ccc(NC(=O)c3ccc(C#N)cc3F)cc2Cl)CC1	none
CCCOC(=O)c1ccc(NC(=O)c2cnccn2)cc1	BRCA1 expr up 10µM
C=C1CC(COc2cc(=O)oc3ccccc23)(c2ccccc2)OC1=O (stereo not drawn)	DRD3 antagonist -114, RGS4 inhibitor inconclusive (no result: B2AR arrestin)
CC(=O)Oc1ccc2c(=O)c(-c3ccccc3)coc2c1	BRCA1 expr up 7.9µM
Oc1ccccc1-c1cc(-c2ccc(F)cc2)n[nH]1	none
Cc1ccccc1S(=O)(=O)NC(=O)C1(C)CCN1C(=O)CC(c1ccccc1)c1ccccc1 (stereo not drawn)	none (no result: B2AR arrestin, RGS4 inhibitor)
COc1ccc(C(=O)Nc2ccc(N3CCN(C)CC3)cc2)cc1OC	BRCA1 expr up 2µM
CC(OC(=O)Cn1[nH]c(=O)c2ccccc2c1=O)C(=O)Nc1ccc(Cl)cn1 (stereo not drawn)	none
CCCCOc1ccc(-c2nnn(CCC(=O)N3CCOCC3)n2)cc1	DRD3 antagonist -96
O=c1n(Cc2ccccc2)nc2n1-c1ccccc1SC2	none
Cc1ccc(F)c(S(=O)(=O)NC(=O)C2(C)CCN2C(=O)c2cccc3ccccc23)c1 (stereo not drawn)	D3 ag 71.6 (no result: B2AR arrestin, RGS4 inhibitor)
